From PubChem BioAssay
Only some compounds are listed: those with a hit (about 12% of all), similar ones and a draw of the others.
PI5P4K alpha inh: inhibitors of human PI5P4K alpha; AID 652105; PI5P4Kalpha enzyme, ADP-Glo luminescence, 60 min; active compounds read low; 330,000 compounds, 1.2% hits; P48426; max response, %; active = max response of -50% or lower; inconclusive = between -30% and -50%; inactive = -30% or higher; note: value at the top dose of about 77 µM
Target sequence (P48426 whole entry, looked up): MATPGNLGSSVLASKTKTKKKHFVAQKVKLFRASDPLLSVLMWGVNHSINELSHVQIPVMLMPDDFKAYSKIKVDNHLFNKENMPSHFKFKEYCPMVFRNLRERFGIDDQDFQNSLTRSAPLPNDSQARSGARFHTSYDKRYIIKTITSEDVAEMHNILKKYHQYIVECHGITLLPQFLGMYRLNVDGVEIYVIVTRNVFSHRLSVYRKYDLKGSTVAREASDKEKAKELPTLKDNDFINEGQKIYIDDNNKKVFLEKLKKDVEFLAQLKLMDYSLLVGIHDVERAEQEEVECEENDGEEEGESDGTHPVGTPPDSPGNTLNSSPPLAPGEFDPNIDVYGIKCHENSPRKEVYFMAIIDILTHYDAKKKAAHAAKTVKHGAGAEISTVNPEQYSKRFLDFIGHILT
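Human PI5P4Kalpha with substrate in 0.038 M HEPES pH 7.4, 0.28 mM EGTA, 0.1% CHAPS, 5% DMSO; reaction started with 5 microM ATP (final), 60 min at room temperature. ADP formed read by ADP-Glo luminescence.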
JMJD2A Tudor: inhibitors of human JMJD2A Tudor domain | Potency, µM (highest dose often 114 µM), usual class: inhibitors | 390,000 compounds, 4.4% hits | O75164 | AID 504339 | AlphaScreen JMJD2A-Tudor / H3K4me3 peptide binding; note: nearly all actives have a fitted effect of over 50% in size
BAZ2B block: inhibitors of human BAZ2B bromodomain; AlphaScreen BAZ2B-H3K14Ac peptide displacement; Potency, µM (titrated, usually from 114 µM), hits mostly inhibitors; 360,000 compounds, 4.4% hits; AID 504333; note: nearly all actives have a fitted effect of over 60% in size
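AlphaScreen luminescence quantifies BAZ2B engagement of H3K14Ac peptide; the protein and biotinylated peptide are both at 50 nM final, buffer PBS pH 7.4 with 0.01% Tween-20, all steps at room temperature.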
G9a block: inhibitors of human histone lysine methyltransferase G9a; 350,000 compounds, 8.8% hits; Potency, µM (top dose mostly 102 µM), usual class: inhibitors; G9a H3K9 monomethylation, AlphaScreen, 2 h; AID 504332; note: nearly all actives have a fitted effect of over 75% in size
Target sequence (Q96KQ7 913-1193 limits assumed): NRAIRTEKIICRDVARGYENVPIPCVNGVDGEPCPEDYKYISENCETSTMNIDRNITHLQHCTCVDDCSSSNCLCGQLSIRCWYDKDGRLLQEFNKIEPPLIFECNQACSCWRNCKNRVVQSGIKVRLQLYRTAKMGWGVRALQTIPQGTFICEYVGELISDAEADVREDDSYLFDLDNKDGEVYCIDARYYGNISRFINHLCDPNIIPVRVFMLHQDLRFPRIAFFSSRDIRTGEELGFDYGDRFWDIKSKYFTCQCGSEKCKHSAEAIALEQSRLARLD
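Step 1: enzyme (final 20 nM) with compound, 15 min RT. Step 2: substrate peptide 500 nM and SAM 20 uM, 2 h RT. Step 3: anti-H3K9me1 antibody and AlphaScreen beads, 10 min, then plate read.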
PLK1 PBD inh: blocks phosphopeptide binding to human PLK1 polo-box domain; Plk1 PBD binding of FITC phosphopeptide, fluorescence polarization; Potency, µM, most hits filed as inhibitors; 360,000 compounds, 2.8% hits; note: series mostly up to about 57 µM; nearly all actives have a fitted effect of over 65% in size
HP1b binding inh: blocks HP1-beta chromodomain binding to methylated histone tails; AlphaScreen HP1-beta / biotin-H3K9me3 peptide binding; Potency, µM (doses to about 114 µM), hits mostly inhibitors; 390,000 compounds, 0.56% hits; P83916; AID 540317; note: nearly all actives have a fitted effect of over 70% in size
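HP1-beta protein (50 nM final) preincubated 30 min at room temperature with biotinylated H3(1-18)K9me3 peptide (50 nM) in PBS pH 7.4, 0.01% Tween-20, then compound added for 30 min. AlphaScreen streptavidin donor/nickel chelate acceptor beads (10 ug/mL final), 30 min dark, luminescence read.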
Numbers stand for hits; . = inactive; ? = inconclusive; / = not tested or not shown; [ ] = dose if it differs, or a comment. Unless noted, calls come from the whole dose curve; as a rule, active = well fitted curve in the direction sought with a large enough effect; inconclusive = small, poorly fitted or top-dose-only effect, or another doubt; inactive = no such curve, though single readings can be large; an effect the other way counts as inactive or inconclusive.

SMILES | PI5P4K alpha inh | JMJD2A Tudor | BAZ2B block | G9a block | PLK1 PBD inh | HP1b binding inh
COc1ccc(N2Cc3ccc(C(=O)N/N=C\c4ccc(O)cc4O)cc3C2)cc1 | / | / | ? | 28µM | / | /
CCOC(=O)N1CCN(CC(O)COc2ccccc2[N+](=O)[O-])CC1 (stereo not drawn) | . | . | . | .[2.33 µM] | . | .
COc1cc(NC(=O)CCCc2nnc3n(CC(C)C)c(=O)c4sccc4n23)cc(OC)c1 | / | . | . | . | / | .
COc1cc2c(cc1NC(=O)C(C)Sc1cccc[n+]1[O-])oc1ccccc12 (stereo not drawn) | . | . | . | ? | ? | .
CSCCC(NC(=O)c1ccco1)C(=O)N(C)CC(=O)Nc1ccccc1Br (stereo not drawn) | . | . | . | . | . | .
NC(=O)c1oc2ccccc2c1NC(=O)C1CCCCC1 | . | . | . | . | . | .
CCN(CC)CCNC(=O)c1ccc2c(c1NCCO)C(=O)c1ccccc1C2=O | . | ? | 39.8µM | 39.8µM | . | ?
CCCCCCCCS(=O)CCC(=O)O (stereo not drawn) | . | . | . | 22.4µM | . | .
Cc1c(C(=O)N/N=C/c2ccc(O)c(Br)c2)sc(N)c1C#N | -84 | . | . | . | . | .
CO[C@H]1C([C@@]2(C)O[C@@H]2CC=C(C)C)[C@]2(CC[C@H]1OC(=O)/C=C/C=C/C=C/C=C/C(=O)O)CO2 (stereo partly drawn) | / | / | / | 22µM | / | /
O=C(c1ccco1)N1CCN(C(=O)c2ccc(COc3ccc4c(c3)CCC4)o2)CC1 | . | ? | 50µM | .[0.0925 µM] | . | .
COc1ccc(/C=C2\NC(=S)N(CC3CCCO3)C2=O)c(OC)c1C (stereo not drawn) | / | . | ? | 50.1µM | . | .
CC(=O)Oc1ccc(N2C(=O)C3C4C=CC(O4)C3C2=O)cc1 (stereo not drawn) | / | ? | . | 3.5µM | . | ?
Cn1nnnc1SCC1=C(C(=O)O)N2C(=O)[C@@H](NC(=O)[C@H](O)c3ccccc3)[C@H]2SC1 | ? | 22µM | 50µM | 13µM | 13µM | ?
Cc1ccc(NCCC(=O)c2cccs2)cc1C | . | 56µM | ? | 32µM | ? | ?
c1cncc(CNC2CCCc3ccccc32)c1 (stereo not drawn) | / | ? | . | 45µM | . | .
CC(=O)c1c(C)[nH]c(C(=O)CSc2nnc(-c3cccs3)n2Cc2ccccc2)c1C | / | ? | . | .[12.7 µM] | 17µM | .
Cc1ccc(S(=O)(=O)N2CCOCC2)cc1NC(=O)CN1CCN(C)CC1 | . | . | . | . | . | .
O=C(NC(=S)N1CCCCC1CO)c1cccs1 (stereo not drawn) | . | 2.82µM | / | / | 21.2µM | .
CCC1(c2ccccc2)NC(=O)N(CC(=O)Nc2cc(Cl)ccc2N2CCN(C)CC2)C1=O (stereo not drawn) | . | . | . | .[12.7 µM] | . | .
COc1cccc(CNC(=O)C2=C(C)C(=O)OC23CCCCCC3)c1 | / | . | . | . | / | .
Cc1ccc(OC(C)C(=O)N2CCN(c3ccccn3)CC2)cc1 (stereo not drawn) | ? | . | / | / | 27µM | .
O=C(NC(Sc1ccc(Cl)cc1)C(=O)O)c1ccccc1 (stereo not drawn) | . | / | / | / | 13µM | /
Cc1csc(Sc2nc3c(c(=O)[nH]c(=O)n3C)n2Cc2ccccc2Cl)n1 | ? | . | . | . | . | .
Cc1ccccc1NC(=O)C1CCN(S(=O)(=O)c2ccccc2)CC1 | / | . | . | . | / | .
SMILES | PI5P4K alpha inh | JMJD2A Tudor | BAZ2B block | G9a block | PLK1 PBD inh | HP1b binding inh
O=C(NCCCn1ccnc1)c1ccc2nccnc2c1 | . | . | 50µM | / | . | .
COc1ccc2c(c1)CC(C(=O)NCCCN1CCN(c3ccc(F)cc3)CC1)CO2 (stereo not drawn) | / | ? | ? | . | / | .
COc1ccc(OCCN2CCN(C(=O)c3ccc(OC)c(OC)c3)CC2)cc1 | . | . | . | . | . | .
Cn1cnc(S(=O)(=O)Nc2cc(-c3ccc(Cl)cc3)nn2C)c1 | . | . | . | 50µM | . | .
CC(=O)c1ccc(N=Nc2ccc(N(C)C)cc2)cc1 | . | . | 1.12µM | . | . | .
C=CCC(NC(C)c1ccccc1)c1ccco1 (stereo not drawn) | / | 2.5µM | 50µM | / | . | ?
COc1cc(/C=N/NC(=S)NCCN2CCOCC2)cc(OC)c1OC | . | . | . | . | . | .
CC(=O)c1c(N=CN(C)C)nc(C)nc1-c1ccccc1 | . | . | . | . | . | .
CC(=O)N1CCN(C(=O)CSc2ncnc3sc(C)c(C)c23)CC1 | . | . | / | / | 29.9µM | .
CCCc1[nH]n(-c2ccc([N+](=O)[O-])cc2)c(=O)c1C(C)=NCc1ccncc1 | . | ? | . | 35.5µM | . | .
Cc1ccc(S(=O)(=O)N2CCCCC2)cc1C(=O)NCC1CCCO1 (stereo not drawn) | . | . | . | . | . | .
Cc1cc(C(C#N)c2ccccc2)n2ncnc2n1 (stereo not drawn) | . | . | . | ? | . | .
COC(=O)c1sccc1S(=O)(=O)N(CC(=O)NCc1ccccc1)c1ccccc1 | / | . | . | . | / | .
CCN(CC)C(=O)CC(c1ccc(N(C)C)cc1)c1c(OC)cc(OC)c2c(-c3ccccc3)cc(=O)oc12 (stereo not drawn) | . | 32µM | 20µM | .[12.7 µM] | . | ?
O=c1c2ccccc2sn1-c1ccc(S(=O)(=O)N2CCOCC2)cc1 | / | 50µM | / | / | / | ?
CCCC(=O)Nc1nnc(S(=O)(=O)N(C)Cc2ccco2)s1 | . | ? | ? | ? | 26.7µM | .
Cc1ccc(N/C=C(\C#N)c2ccc(OCCCF)cc2)cc1 | . | . | ? | 45µM | . | .
CCOc1ccc(/C=C\c2nc(O)c([N+](=O)[O-])c(=O)[nH]2)cc1OCC | . | . | . | ? | . | .
CN(C)S(=O)(=O)c1ccc(C(=O)Nc2ccccc2SCCC#N)cc1 | . | . | / | 5µM | . | .
CCCc1nnc(SCC(=O)N2CCOCC2)n1CCCOC | . | .[11.4 µM] | . | . | 17µM | .
O=C(COC(=O)C1(c2ccccc2F)CCCC1)N1CCN(C(=O)c2ccco2)CC1 | / | . | . | 50.1µM | . | .
COc1ccc(C(=O)/C(C#N)=N/Nc2ccccc2[N+](=O)[O-])cc1 | . | . | . | ? | . | .
Cc1ccc(-c2ccc3c(c2)O[C@H](CN(C)Cc2cncnc2)[C@@H](C)CN([C@H](C)CO)S3(=O)=O)cc1 | . | / | / | / | . | /
CCOc1ccccc1NC(=O)c1csc(C)c1C | . | . | . | 35.5µM | . | .
O=C(CCCN1C(=O)/C(=C/c2ccccc2Cl)SC1=S)N1CCCC1 | . | 14µM | 14µM | .[12.7 µM] | . | ?
SMILES | PI5P4K alpha inh | JMJD2A Tudor | BAZ2B block | G9a block | PLK1 PBD inh | HP1b binding inh
COC(=O)c1c(-c2ccc(Cl)cc2)noc1N1CCN(c2ccc(F)cc2)CC1 | / | . | ? | . | / | .
CCOC(=O)c1c(C)[nH]c(C(=O)N(C)CC(=O)Nc2ccc(OC)cc2)c1C | . | . | . | .[2.33 µM] | . | .
Cc1ccc(NC(=S)NNC(=S)NCc2ccccc2)cc1 | ? | ? | . | ? | 29.9µM | .
CCC(=O)N1CCc2cc(S(=O)(=O)CCC(=O)N3CCN(c4cc(C)ccc4C)CC3)ccc21 | / | . | / | . | / | .
Cc1noc2ncnc(Oc3ccc(Cl)cc3Cl)c12 | . | 56.2µM | . | . | ? | .
CCOC(=O)c1c(O)c(O)c(C(=O)OCC)n1-c1ccccc1 | . | 35µM | . | 8.9µM | . | .
CCCCNCCCOc1cccc(Cl)c1 | / | . | . | .[12.7 µM] | . | .
CCCN1C(=O)c2[nH]nc(-c3ccccc3O)c2C1c1cccc(OCc2ccccc2)c1 (stereo not drawn) | / | . | . | . | / | .
CNC1C(O)C(OC2C(NC(=O)C(O)CN)CC(N)C(OC3OC(CN)C(O)C(O)C3O)C2O)OCC1(C)O (stereo not drawn) | / | / | / | . | / | /
